USP10 block = inhibitors of human USP10 deubiquitinase; Ubiquitin carboxyl-terminal hydrolase 10 (Homo sapiens), Q14694; purified USP10, Ub-rhodamine fluorescence, 60 min; inhibition, % at 20 µM; 47,000 compounds, 1.1% hits
USP7 block = inhibitors of human USP7 deubiquitinase | inhibition, % at 20 µM | AID 1645854, 2021 | purified USP7, Ub-rhodamine cleavage fluorescence | 47,000 compounds, 0.3% hits
USP30 block = inhibitors of human USP30 deubiquitinase | Ubiquitin carboxyl-terminal hydrolase 30 (Homo sapiens), Q70CQ3 | purified USP30, Ub-rhodamine cleavage fluorescence | inhibition, % at 25 µM | 47,000 compounds, 5.3% hits | AID 1645860, 2021
UCHL1 inh = inhibitors of human UCHL1 deubiquitinase; 47,000 compounds, 0.2% hits; Ubiquitin carboxyl-terminal hydrolase isozyme L1 (Homo sapiens), P09936; purified UCHL1, Ub-rhodamine cleavage fluorescence; AID 1645859, 2021; inhibition, % at 20 µM
Target sequence (P09936 whole entry, looked up): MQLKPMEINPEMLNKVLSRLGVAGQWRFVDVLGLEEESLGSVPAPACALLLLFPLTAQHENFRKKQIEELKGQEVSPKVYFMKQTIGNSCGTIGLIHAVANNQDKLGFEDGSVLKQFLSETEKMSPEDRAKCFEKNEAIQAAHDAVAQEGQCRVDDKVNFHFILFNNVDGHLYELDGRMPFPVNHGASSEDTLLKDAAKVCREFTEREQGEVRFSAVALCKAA
USP8 block = inhibitors of human USP8 deubiquitinase | inhibition, % at 20 µM | AID 1645853, 2021 | purified USP8, Ub-rhodamine cleavage fluorescence, 30 min | 47,000 compounds, 4.2% hits
USP17 inh = inhibitors of human USP17 deubiquitinase. Ubiquitin carboxyl-terminal hydrolase 17-like protein 5 (Homo sapiens), A8MUK1. purified USP17, Ub-rhodamine cleavage fluorescence, 3 h. inhibition, % at 50 µM. 47,000 compounds, 6.5% hits
* marks the source's active call; other numbers are inactive results; . = no result shown. Most compounds without a hit are left out; they make up all but 13% or so of the library. Rule as the data show it: active = inhibition above about 30%; inactive = the rest.

SMILES	USP10 block	USP7 block	USP30 block	UCHL1 inh	USP8 block	USP17 inh
Cc1nc(SCC(=O)NC(C)c2ccccc2)c2oc3ccccc3c2n1 (configuration not stated)	40*	4	0	2	11	38*
Cc1ccc(-c2nc3c(c(=O)c4ccccc4n3C)c(=O)n2C2CCCCC2)cc1	6	5	-145	-1	18	-26
Cc1ccc(C(=O)Nc2ccc(C)n(CC(=O)N3CCC4(CC3)OCCO4)c2=O)cc1	1	3	14	3	-4	6
O=C1Cc2ccccc2C(=O)N1c1ccc2c(c1)OCO2	18	-32	-52	6	82*	66*
COc1ccc(CNC(=O)C2CCCN(S(=O)(=O)Cc3ccc(Cl)cc3)C2)cc1 (configuration not stated)	6	5	47*	4	25	14
COc1ccc(OC)c(NC(=O)c2sccc2Oc2ccc(F)cc2[N+](=O)[O-])c1	1	10	30*	8	1	9
O=C(c1cc(-c2ccccn2)n[nH]1)N1CCC(C(=O)N2CC=C(c3ccccc3)CC2)CC1	1	-2	-9	-1	-184	10
CCOC(=O)C1CCN(C(=O)CCC(=O)Nc2ccc(Oc3ccccc3)cc2)CC1	0	0	34*	1	14	21
CCN1CC2(CCN(Cc3ccccc3)CC2)COc2ccccc2S1(=O)=O	0	-3	-4	-1	-7	-7
Cc1c(C2CCCN(C(=O)c3ccn(C)n3)C2)n2c(nc1=O)CCC2 (configuration not stated)	4	9	37*	3	36*	19
CN(C)CCCNC(=O)c1cc2cn(C3CCCC3)cc2s1	-3	0	-37	0	63*	6
COc1ccc(-c2cc(C(=O)Nc3ccc4c(c3)OCO4)c3ccccc3n2)cc1	0	4	-55	-2	6	12
CCCCCCCCCCCC[C@@]1(C(=O)O)OC(=O)[C@@H](O)[C@@]1(O)C(=O)O	22	-11	41*	-2	10	16
O=C(CSc1ncnc2c1nnn2Cc1ccccc1F)NCc1ccc2c(c1)OCO2	6	-5	21	1	-29	7
CC(=O)c1cccc(NC(=O)c2sc(-c3ccccc3)nc2C)c1	2	-7	17	7	18	19
O=C(NCCc1ccccn1)c1ccc2ccccc2c1	2	0	15	3	5	4
Clc1cccc(-c2cn[nH]c2C2CCCN2)c1 (configuration not stated)	3	5	34*	4	3	4
Clc1ccc(CN=C(Nc2ccccc2)NC2CC2)c(Cl)c1	-1	-10	31*	1	11	5
CCCS(=O)(=O)N1CCOC2(CCCN(c3ncc(F)cn3)C2)C1 (configuration not stated)	-3	3	-1	0	-42	-1
COc1ccc(CNC(=O)CCc2nc3sc4c(c3c(=O)[nH]2)CCCCC4)cc1	-5	-1	-48	-5	-3	51*
COc1ccc(C(C)=O)cc1COC(=O)c1oc2ccc(Br)cc2c1C	-2	1	-58	6	5	21
CCCCc1nc2sc3c(SCC(=O)Nc4ccccn4)ncnc3c2c2c1CCC2	-1	3	0	1	-3	2
CNCC(=O)N1CCCCC1c1nc(N)ncc1-c1cccc(F)c1 (configuration not stated)	-1	-3	-14	1	-59	-13
Cc1ccccc1C(=O)N(CCOc1ccccc1)c1ccc2ccccc2c1	12	8	.	7	8	1
COc1ccc(-c2cc3c(=O)n(CC(=O)NCCN4CCCC4)ncn3n2)cc1	-4	1	34*	0	13	43*
SMILES	USP10 block	USP7 block	USP30 block	UCHL1 inh	USP8 block	USP17 inh
O=C(CC(c1cccc(F)c1)n1cccc1)Nc1ccc2c(c1)OCO2 (configuration not stated)	7	-1	0	6	45*	22
COc1ccc(C(=O)N2CCCN(C)c3nc4ccccc4nc32)c(OC)c1OC	0	-9	0	0	6	-13
O=C(NCCCN1CCOCC1)c1cccc(-c2nc(-c3ccccc3)no2)c1	-2	-12	0	0	0	.
Cc1ccc(-c2csc(-c3nnn(-c4cccc(Cl)c4)c3N)n2)cc1	1	-23	-16	0	42*	-4
CNC(=O)c1cc2nc(N(C)C)n(-c3ccccc3)c2s1	-3	0	-6	3	77*	54*
COc1ccc(CC(=O)NCc2ccc3[nH]c(C)cc3c2)cc1	-4	-4	-50	-8	14	56*
CC(=O)c1cccc(NC(=O)C2c3ccccc3C(=O)N(C3CCCC3)C23CCCCC3)c1 (configuration not stated)	-8	-10	-175	-9	65*	-7
Cc1cccc(C2CC(=O)Nc3c2c(C)nn3-c2ccc3nnc(C)n3n2)c1 (configuration not stated)	0	-7	11	-2	4	0
COc1ccc(C(C(=O)NC2CCCCC2)N(C(=O)Cn2nnc3ccccc32)c2ccc(S(=O)(=O)N3CCC(C)CC3)cc2)cc1O (configuration not stated)	17	9	33*	9	-5	5
Cc1ccccc1NC(=O)Cn1c(=O)n(-c2ccc(CC(=O)NCCc3ccccc3)cc2)c(=O)c2sccc21	51*	32*	-1	8	84*	24
CCC(C(=O)Nc1cc(Cl)ccc1OC)n1c(C)nc2onc(C)c2c1=O (configuration not stated)	4	-7	6	-1	-14	2
COc1ncccc1C(=O)N1CCCCC1c1cc(C)n2nccc2n1 (configuration not stated)	1	0	-1	3	-6	-74
O=C(c1cnccn1)N1CCC2(CC1)CN(c1cccnc1)c1ccccc12	-3	1	0	1	3	0
CC(C)(C)OC(=O)N1Cc2ccccc2C[C@H]1C(=O)N1CCC(C(=O)N[C@H](CC(N)=O)C(=O)O)(c2ccccc2)CC1	1	4	0	4	50*	22
Cc1cccc(NC(=O)CSc2ccc(-c3nc(C)no3)cn2)c1	-2	0	-81	0	-9	-14
COc1ccc(CC(=O)Nc2nc(-c3ccco3)c(-c3ccco3)s2)cc1	-13	-140	-64	-94	73*	65*
Clc1ccc(-c2cnco2)cn1	0	0	-1	-4	2	0
O=C(Nc1ccc(Sc2ccc(F)cc2)cc1)c1cccc(C(F)(F)F)c1	10	12	40*	11	22	17
